Assay outcomes (PubChem)
Hits are enriched below; roughly 19% of the tested compounds scored in any of these assays.
DT40 TDP1 CPT = growth inhibition of DT40 Tdp1-/-;hTDP1 cells with camptothecin (screen for TDP1 inhibitors); chicken DT40 Tdp1-/-;hTDP1 cells + 20 nM CPT, ATP luminescence, 48 h; Potency, µM (titrated, usually from 46.2 µM), for the others: at the top dose activity change, negative = growth inhibition, most hits filed as inhibitors; actives 12% (n = 420,000); AID 686979; note: potency is the fitted concentration of half-maximal effect; nearly all actives have a fitted effect of over 55% in size
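Chicken DT40 Tdp1-/- cells complemented with human TDP1, 400 cells/well, exposed to compounds plus 20 nM camptothecin for at least 48 h at 37 C; viability read as ATP content by CellTiter-Glo luminescence.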
IL-1B inflam inh = inflammasome signaling inhibition, IL-1 beta readout; THP-1 LPS/ATP IL-1B secretion, AlphaLISA, 16 h; hits give low values; activity change, % at 57.5 µM; AID 743279; actives 4.7% (n = 360,000); in the data active = activity change below about -50%; inconclusive = mostly about -30% to -49%
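THP-1 cells pretreated 1 hr with compounds (up to 57.5 uM final), then stimulated with LPS (250 ng/mL final) plus ATP (1.25 mM final); secreted IL-1B measured by AlphaLISA after 16 hr, decreased signal indicating inhibition.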
TDP1 cell noCPT = qHTS for Inhibitors of human tyrosyl-DNA phosphodiesterase 1 (TDP1): qHTS in cells in absence of CPT; actives 15% (n = 420,000); DT40 Tdp1-/- hTDP1 cells, no CPT, ATP luminescence, 48 h; Potency, µM (highest dose often 46.2 µM), for the others: at the top dose activity change, negative = growth inhibition, usual class: inhibitors; note: potency is the fitted concentration of half-maximal effect; nearly all actives have a fitted effect of over 55% in size
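Chicken DT40 Tdp1-/- cells complemented with human TDP1, screened without camptothecin (DMSO vehicle only), 400 cells/well. Compounds pin-transferred, cells incubated at 37 °C for at least 48 hr. Growth read as ATP-dependent luminescence (CellTiter-Glo, 30 min at RT).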
HT1080 IDH1KD tx = kills HT-1080 cells with IDH1 knockdown; HT-1080 IDH1 knockdown viability, ATP luminescence, 48 h; Potency, µM (series often up to 46.1 µM), inactives show at the top dose activity, negative = toxicity, actives largely listed as cytotoxic; actives 2% (n = 360,000);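 note: potency is the fitted concentration of half-maximal effect; 0% = DMSO wells and -100% = cell-free medium wells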
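Using the IDH1-knockdown HT-1080 line run in the same batch and compound series as the NT line, viability after 48 h at 37 °C was determined by CellTiter-Glo luminescence and expressed as % activity.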
HT1080-NT tox = kills 2HG-producing HT-1080-NT fibrosarcoma cells. Potency, µM (top dose mostly 46.1 µM), without a hit: top-dose activity, negative = less viability, usual class: cytotoxic. HT-1080-NT fibrosarcoma viability, CellTiter-Glo ATP luminescence, 48 h. actives 1.6% (n = 360,000);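 note: NT is the 2HG producing partner of a matched IDH1 knockdown line; potency is the fitted concentration of half-maximal effect; 0% = DMSO-treated cells and -100% = media-only wells without cells; nearly all actives have a fitted effect of over 55% in size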
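HT-1080-NT fibrosarcoma cells (2HG-overproducing), 750 cells/well in RPMI with 5% FBS, dosed after 2 h and incubated 48 h at 37C. CellTiter-Glo luminescence normalized to DMSO and no-cell wells; concentration-response curves fitted and classed.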
* hit, by the source's call. Unless noted, calls come from the whole dose curve; as a rule, active = well fitted curve in the direction sought with a large enough effect; inconclusive = small, poorly fitted or top-dose-only effect, or another doubt; inactive = no such curve, though single readings can be large; an effect the other way counts as inactive or inconclusive. Unless noted, % is set by controls: 0 for no effect and ±100 for the full control effect.

Screening CCCC[C@H](CC(=O)c1ccccc1)[C@@H](OC(C)=O)C(=O)Oc1c(C(C)C)cccc1C(C)C returned DT40 TDP1 CPT 13µM*, IL-1B inflam inh 16, TDP1 cell noCPT inconclusive, HT1080 IDH1KD tx 9% and HT1080-NT tox 12%.
For CCCc1nnc(NC(=O)C23CC4CC(CC(C4)C2)C3)s1 the results were DT40 TDP1 CPT inconclusive, IL-1B inflam inh 23, TDP1 cell noCPT 2%, HT1080 IDH1KD tx 8% and HT1080-NT tox 0%.
COc1ccc(Cc2nc3ccc(C(=O)NCc4cccc(C)n4)cc3o2)cc1OC was read as DT40 TDP1 CPT 18µM*, IL-1B inflam inh inconclusive, TDP1 cell noCPT inconclusive, HT1080 IDH1KD tx 1% and HT1080-NT tox 2%.
`CC1CCN(CCCNC(=O)c2ccc(N3CCCC3=O)cc2)CC1` gave DT40 TDP1 CPT 0%, IL-1B inflam inh 0, TDP1 cell noCPT 8%, HT1080 IDH1KD tx 8% and HT1080-NT tox -1%.
For COc1cc(/C=C2\SC(=S)N(Nc3ccccc3)C2=O)ccc1O the results were DT40 TDP1 CPT inconclusive, IL-1B inflam inh 1, TDP1 cell noCPT inconclusive, HT1080 IDH1KD tx 2% and HT1080-NT tox -1%.
For CCN1C(=O)[C@H]2[C@@H](c3ccc(-c4ccc(Cl)c(Cl)c4)cc3)N[C@@](Cc3ccccc3)(C(=O)OC)[C@H]2C1=O the results were DT40 TDP1 CPT 23µM*, IL-1B inflam inh -12, TDP1 cell noCPT 15µM*, HT1080 IDH1KD tx 0% and HT1080-NT tox -23%.
`CCN1CCN(C(=O)c2cnn(-c3ccc(F)cc3F)c2C2CCN(C(=O)OC(C)(C)C)CC2)CC1` gave DT40 TDP1 CPT -2% and TDP1 cell noCPT -2%.
O=[N+]([O-])c1cc([N+](=O)[O-])c(Oc2cc(F)cc(F)c2)cc1NN1CCCCC1 was read as DT40 TDP1 CPT 18µM*, IL-1B inflam inh 21, TDP1 cell noCPT -24%, HT1080 IDH1KD tx 5% and HT1080-NT tox 2%.
`NC(=O)c1ccc(=O)n(Cc2ccc(F)c(F)c2)c1` gave DT40 TDP1 CPT -10%, IL-1B inflam inh -5, TDP1 cell noCPT 22%, HT1080 IDH1KD tx 2% and HT1080-NT tox -5%.
`CN(C)CCNC(=O)c1onc(CSc2nc3ccccc3[nH]2)c1C(=O)NCCN(C)C` gave DT40 TDP1 CPT -2%, IL-1B inflam inh 13, TDP1 cell noCPT -15%, HT1080 IDH1KD tx 10% and HT1080-NT tox 17%.
Screening CCOc1ccc(NC(=O)c2ccccc2NS(=O)(=O)c2ccc(F)cc2)c([N+](=O)[O-])c1 returned DT40 TDP1 CPT 23µM*, IL-1B inflam inh inconclusive, TDP1 cell noCPT inconclusive, HT1080 IDH1KD tx -1% and HT1080-NT tox -11%.
`CCN1CCN(S(=O)(=O)c2ccc(Cl)c(C(=O)NC3CCC(C)CC3)c2)CC1` (centres undefined) gave DT40 TDP1 CPT inconclusive, IL-1B inflam inh -4, TDP1 cell noCPT inconclusive, HT1080 IDH1KD tx -9% and HT1080-NT tox -10%.
CCc1ccc(-c2nc(CS(=O)CC(=O)NCc3ccccc3)c(C)o2)cc1 (centres undefined) was read as DT40 TDP1 CPT -5%, IL-1B inflam inh 15, TDP1 cell noCPT -15%, HT1080 IDH1KD tx -7% and HT1080-NT tox -8%.
COc1cc(C)c(NC(=O)c2cc(C3CC3)nc3c2cnn3C(C)C)cc1OC was read as DT40 TDP1 CPT inconclusive, IL-1B inflam inh -13, TDP1 cell noCPT 16µM*, HT1080 IDH1KD tx -17% and HT1080-NT tox 0%.
`COc1cccc(NC(=O)c2cc3ccccc3o/c2=N\O)c1` gave DT40 TDP1 CPT 15µM*, IL-1B inflam inh inconclusive, TDP1 cell noCPT 13µM*, HT1080 IDH1KD tx -25% and HT1080-NT tox -25%.
For S=C1NCCC12C(=S)Nc1ccccc12 (centres undefined) the results were DT40 TDP1 CPT 8%, IL-1B inflam inh -2, TDP1 cell noCPT 7%, HT1080 IDH1KD tx 5% and HT1080-NT tox 0%.
`O=S(=O)(NCCc1csc2nc(-c3ccc(F)cc3)nn12)c1ccc2c(c1)OCCO2` gave DT40 TDP1 CPT 16µM* and TDP1 cell noCPT 23µM*.
For CCn1c(=O)cc(SCC(=O)NCc2ccc(C)cc2)c2ccccc21 the results were DT40 TDP1 CPT inconclusive, IL-1B inflam inh -17, TDP1 cell noCPT 26µM*, HT1080 IDH1KD tx inconclusive and HT1080-NT tox inconclusive.
Screening COc1cc(N)c(Cl)cc1C(=O)CCC1CCN(CCNS(C)(=O)=O)CC1 returned DT40 TDP1 CPT -15% and TDP1 cell noCPT -14%.
COc1ccc(CC(=O)N(C)C2CCCCC2)cc1S(=O)(=O)N1CCOCC1 was read as DT40 TDP1 CPT 14%, IL-1B inflam inh 22, TDP1 cell noCPT 10%, HT1080 IDH1KD tx 4% and HT1080-NT tox 1%.
Screening Cc1c(C(=O)NCCc2ccc(Cl)cc2)sc2nc3n(c(=O)c12)CCCC3 returned DT40 TDP1 CPT inconclusive and TDP1 cell noCPT 18µM*.
`CC1(C)OC(=O)C2(Cc3cc(C(F)(F)F)ccc3N3CCCCC32)C(=O)O1` (centres undefined) gave DT40 TDP1 CPT 6% and TDP1 cell noCPT -24%.
Screening Cc1cc(SCC(=O)NCc2ccccc2)nc(=O)[nH]1 returned DT40 TDP1 CPT -2% and TDP1 cell noCPT 6%.
`Cc1ccc(C(=O)Nc2ccc(C)c(S(=O)(=O)Nc3ccccc3Cl)c2)s1` gave DT40 TDP1 CPT inconclusive, IL-1B inflam inh -62*, TDP1 cell noCPT inconclusive, HT1080 IDH1KD tx inconclusive and HT1080-NT tox -21%.
Screening COc1ccc(-c2csc(-c3ccc(O)cc3)n2)cc1 returned DT40 TDP1 CPT 7.3µM*, IL-1B inflam inh 19, TDP1 cell noCPT 6.5µM*, HT1080 IDH1KD tx 1.6µM* and HT1080-NT tox 5.2µM*.
Cc1ccc(CN2CCCn3nc(C(=O)NCCc4ccccc4Cl)cc3C2=O)cc1 was read as DT40 TDP1 CPT 21µM* and TDP1 cell noCPT 16µM*.
Cc1ccc(CNC(=O)[C@H]2C[C@@H]2[C@H](NP(=O)(c2ccccc2)c2ccccc2)c2ccccc2)o1 was read as DT40 TDP1 CPT inconclusive, IL-1B inflam inh 13, TDP1 cell noCPT 21µM*, HT1080 IDH1KD tx 0% and HT1080-NT tox -9%.
